PubChem BioAssay (NCI)
About 83,000 compounds went through this panel and 20% of them were active in at least one assay; those are over-represented in the sample as a whole.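 Method: cells in 96-well plates; compound added at one concentration; 48 h incubation; percent growth measured; values under 10 scored active.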 A number with no mark means an inactive call. Active and inactive are the calls of the source.

The molecules below were run on HL-60(TB) leukemia (assay: NCI-60 one-dose screen, 48 h (100 = growth as untreated, 0 = no growth, -100 = all killed)). Conditions: 10 µM unless noted.

SMILES	growth
CCOc1ccc2c(c1)CN(Cc1ccc(Cl)cc1)CO2	94.9%
N=C(N)c1ccc(-c2ccc(-c3ccc(Cl)cc3)s2)s1	-58.6% (active)
COC(=O)c1nc(-c2ccccc2)oc1S(=O)(=O)Cc1ccccc1	16.8%
CC(C)(C)OC(=O)N1CC(Cn2cc(C(F)(F)F)c3c(Cl)ncnc32)C1	-67.5% (active)
Cc1cccc(C)c1NCc1nnc(-c2ccc(O)cc2)o1	111%
CCOC(=O)C1=C(C)N=c2s/c(=C\c3ccccc3O)c(=O)n2C1c1ccc(OC)c2ccccc12 (stereo not given)	-48.6% (active)
CN[C@@H]1C[C@H]2O[C@@](C)([C@@H]1OC)n1c3ccccc3c3c4c(c5c6ccccc6n2c5c31)C(=O)N[C@H]4O	-40.8% (active)
COc1cc(/C=C/C(=O)c2ccccc2O)ccc1OCCCOc1cc2c(cc1OC)C(=O)N1CCC[C@H]1C=N2	-27.4% (active)
CN1CCN(CCCOc2ccc3ncnc(Nc4ccc(Oc5cccc(F)c5)c(Cl)c4)c3c2)CC1	-47.3% (active)
COc1ccc(-c2cc(-c3ccccc3)nc(N3CCN(CCNc4ccnc5cc(Cl)ccc45)CC3)n2)cc1	-39.8% (active)
COC1=C(C)C(=O)c2c(c(CCCl)c3n2CCC3OC(C)=O)C1=O (stereo not given)	34.2%
S=C(Cc1ccc(-c2ccccc2)cc1)N1CCOCC1	98.9%
O=C1NC(=Nc2ccc(O)cc2)S/C1=C\c1cccc(Cl)c1	22.9%
CCOC(=O)C(CSC(c1ccccc1)(c1ccccc1)c1ccccc1)NC(=O)C(CSC(c1ccccc1)(c1ccccc1)c1ccccc1)NC(c1ccccc1)(c1ccccc1)c1ccccc1 (stereo not given)	118%
C=NNc1ccccc1	117%
CCOC(=O)CC1C(CNC(=O)NC)OC(n2cnc3c(NC(=O)Nc4ccccc4)ncnc32)C1O[Si](C)(C)C(C)(C)C (stereo not given)	44.5%
O=C(N/N=C/c1cc(Cl)ccc1O)c1ccccc1Nc1ccnc(C(F)(F)F)c1	39.3%
COc1cnc2c(c1)C(=O)c1c-2n(CCCBr)c(=O)c2cc([N+](=O)[O-])ccc12	5.74% (active)
COc1ccc(NC(=O)Nc2ccccc2CNc2nc(Nc3ccc(OCCN4CCCC4)cc3)ncc2Cl)cc1	-43.7% (active)
COc1cc(-c2cc(-c3ccc(Nc4ccnc5cc(Cl)ccc45)cc3)nc(N3CCOCC3)n2)cc(OC)c1OC	68.2%

SMILES	growth
C=C1C(=O)O[C@H]2[C@H]1CC/C(COC(=O)N[C@@H](Cc1c[nH]c3ccccc13)C(=O)OC)=C\CC[C@@]1(C)O[C@@H]21	-52.6% (active)
Cc1[nH]n(C(=O)c2ccncc2)c(=O)c1N=Nc1ccc(S(=O)(=O)Nc2ccncn2)cc1	91.3%
Cc1ccc(Nc2nc(-c3ccc(F)cc3)c(C#N)c(=O)n2C)cc1	90.1%
CN(C)c1cc(NN=C(c2ccc(O)cc2)c2ccc(O)cc2)c([N+](=O)[O-])cc1[N+](=O)[O-]	127%
O=c1nc(NO)[nH]c(=O)n1Cc1ccc(F)cc1	103%
O=C(/C(Br)=C/c1ccccc1)c1ccccc1	-2.59% (active)
O=[N+]([O-])c1ccc(Br)o1	74.8%
O=c1c2cc(C(F)(F)F)ccc2sc2c(NCCCNCCO)nc3ccccc3c12	-19% (active)
O=C1C=CC(=O)N1CCCCCCCCCCN1C(=O)C=CC1=O	12.2%
COc1cc2nccc(Oc3ccc(NC(=O)C4(C(=O)Nc5ccc(F)cc5)CC4)cc3)c2cc1O	54.5%
C=C(C)[C@@H]1CC[C@]2(C(N)=O)CC[C@]3(C)[C@H](CC[C@@H]4[C@@]5(C)CC[C@H](O)C(C)(C)[C@@H]5CC[C@]43C)[C@@H]12	1.17% [100 µM] (active)
COc1ccc2[nH]c(C(=O)OCc3ccc4c(Br)cc(Br)c(O)c4n3)cc2c1	-32.7% (active)
O=[N+]([O-])c1cc[n+]([O-])cc1	36.1%
CC1(C)Cc2c(Br)c(Br)c(Br)c(OCC(O)CN3CCN(c4ccccn4)CC3)c2O1 (stereo not given)	61.1%
CCN(CC)CCn1c2ccc(O)cc2c2sc3cc(O)ccc3c(=O)c21	38%
C=C1C(=O)O[C@H]2[C@H]1CC/C(C(=O)NCCCCCNC(=O)/C1=C/CC[C@@]3(C)O[C@H]3[C@H]3OC(=O)C(=C)[C@@H]3CC1)=C\CC[C@@]1(C)O[C@@H]21	89.4%
C(CCCSC1=NCCN1)CCSC1=NCCN1	76.2%
Oc1c(CN2CCC(N3CCOCC3)CC2)cc(Cc2cc(CN3CCC(N4CCOCC4)CC3)c(O)c3ncccc23)c2cccnc12	-5.88% (active)
CCCCOc1ccc(/C=N/Nc2cc(C)nc3ccc(Br)cc23)cc1	1.52% (active)
Cc1cc2cn3c4cccnc4[nH]c(=O)c3c2cc1C	-32.6% (active)
